In PubChem BioAssay (NCATS) one finds Potency, activity change, positive = activation and activity change, negative = inhibition data, which are given here for 19 molecules.

Where “and” joins values, the source holds several entries; their conditions need not be identical. Equal entries are not always repeated. Values without a mark were called inactive. Inconclusive results are not listed. Calls of active or inactive are those of the source. Calls come from the whole dose curve; as a rule, active = well fitted curve in the direction sought with a large enough effect; inconclusive = small, poorly fitted or top-dose-only effect, or another doubt; inactive = no such curve, though single readings can be large; an effect the other way counts as inactive or inconclusive.

Assay [1] addresses Cytochrome P450 2C9 (Homo sapiens) (UniProt P11712). Kind of assay: qHTS Assay for Inhibitors and Substrates of Cytochrome P450 2C9 (AID 883). For activity change, negative = inhibition: % is set by controls: 0 for no effect and ±100 for the full control effect. Note: nearly all actives have a fitted effect of over 60% in size. Note: potency is the fitted concentration of half-maximal effect. An outline of the steps:
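CYP2C9 deoxyluciferin hydroxylation, 37C, 60 min with NADPH regeneration; 10nM enzyme, 100uM Luciferin-H (KM). Glo detection reagent stopped reaction; luminescence normalized to sulphaphenazole (57uM) full inhibition.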

Assay [2] concerns the target Cytochrome P450 3A4 (Homo sapiens) (UniProt P08684). The assay is described as follows: qHTS Assay for Inhibitors and Substrates of Cytochrome P450 3A4 (AID 884). For activity change, negative = inhibition: series mostly up to about 57 µM; % is set by controls: 0 for no effect and ±100 for the full control effect. Note: nearly all actives have a fitted effect of over 50% in size. Note: potency is the fitted concentration of half-maximal effect. An outline of the steps:
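Luminescent readout of luciferin produced by CYP3A4 (20 nM) dealkylation of Luciferin-PPXE, 25 uM (its KM). NADPH-driven reaction ran 60 min at RT after 10 min compound preincubation; data scaled to 57 uM ketoconazole as 100% inhibition.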

Assay [3] shares this target. The assay is described as follows: qHTS Assay for Activators of Cytochrome P450 3A4 (AID 885). Note: nearly all actives have a fitted effect of over 65% in size. The method, boiled down: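 Human CYP3A4 dealkylates Luciferin-PPXE to luciferin, which luciferase detection converts to light. Substrate was at its KM (25uM), buffer 200mM KPO4, reaction 60 min at RT.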
Assay [4] deals with Cytochrome P450 2D6 (Homo sapiens) (UniProt P10635). Kind of assay: qHTS Assay for Inhibitors and Substrates of Cytochrome P450 2D6 (AID 891).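 Note: luciferin methyl ether substrate demethylated by CYP2D6 with NADPH regeneration; % is set by controls: 0 for no effect and ±100 for the full control effect; nearly all actives have a fitted effect of over 60% in size.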 An outline of the steps: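 Luminescent read-out of luciferin formed by 5 nM human CYP2D6 demethylating 30 uM Luciferin-ME EGE (Km level) over 60 min at room temperature after NADPH regeneration addition. Data normalized to full inhibition by 1.43 uM quinidine.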
Chain of Cytochrome P450 2D6 (Homo sapiens) (P10635 whole entry, looked up): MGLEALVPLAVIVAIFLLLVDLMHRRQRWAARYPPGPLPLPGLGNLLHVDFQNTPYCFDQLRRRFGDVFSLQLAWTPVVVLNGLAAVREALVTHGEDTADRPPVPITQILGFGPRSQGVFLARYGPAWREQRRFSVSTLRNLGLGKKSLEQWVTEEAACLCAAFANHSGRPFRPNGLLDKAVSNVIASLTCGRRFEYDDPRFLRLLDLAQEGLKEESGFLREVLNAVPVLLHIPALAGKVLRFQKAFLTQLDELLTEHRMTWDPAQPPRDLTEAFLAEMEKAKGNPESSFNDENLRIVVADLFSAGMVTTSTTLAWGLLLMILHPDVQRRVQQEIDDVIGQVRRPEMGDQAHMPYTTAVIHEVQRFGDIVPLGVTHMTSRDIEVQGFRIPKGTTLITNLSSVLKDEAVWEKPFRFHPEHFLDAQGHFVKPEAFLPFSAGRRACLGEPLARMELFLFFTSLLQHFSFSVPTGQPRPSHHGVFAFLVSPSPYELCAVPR

Assay [5] concerns the target Cytochrome P450 2C19 (Homo sapiens) (UniProt P33261). The assay is described as follows: qHTS Assay for Inhibitors and Substrates of Cytochrome P450 2C19 (AID 899). Note: nearly all actives have a fitted effect of over 60% in size. Note: potency is the fitted concentration of half-maximal effect. An outline of the steps: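 In 50mM KPO4, the reaction held 5nM enzyme and KM-level (10uM) Luciferin-H EGE; it ran 60 min at 37C after NADPH regeneration and a 10 min compound preincubation. Luminescence values were scaled to 57uM ketoconazole as complete inhibition.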

Chain of Cytochrome P450 2C9 (Homo sapiens) (P11712 whole entry, looked up): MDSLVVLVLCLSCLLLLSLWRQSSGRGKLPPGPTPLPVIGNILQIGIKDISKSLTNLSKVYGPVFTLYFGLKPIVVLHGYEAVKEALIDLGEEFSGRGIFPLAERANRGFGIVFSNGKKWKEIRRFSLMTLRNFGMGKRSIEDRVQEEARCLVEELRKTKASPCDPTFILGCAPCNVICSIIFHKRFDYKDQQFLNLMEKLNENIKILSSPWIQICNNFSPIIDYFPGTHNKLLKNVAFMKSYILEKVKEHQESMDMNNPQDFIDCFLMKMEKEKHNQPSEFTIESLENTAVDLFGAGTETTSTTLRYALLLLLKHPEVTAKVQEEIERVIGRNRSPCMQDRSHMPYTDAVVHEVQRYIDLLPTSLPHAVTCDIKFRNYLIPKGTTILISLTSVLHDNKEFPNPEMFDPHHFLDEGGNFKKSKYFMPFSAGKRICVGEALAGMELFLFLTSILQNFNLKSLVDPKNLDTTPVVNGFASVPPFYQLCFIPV
Chain of Cytochrome P450 3A4 (Homo sapiens) (P08684 whole entry, looked up): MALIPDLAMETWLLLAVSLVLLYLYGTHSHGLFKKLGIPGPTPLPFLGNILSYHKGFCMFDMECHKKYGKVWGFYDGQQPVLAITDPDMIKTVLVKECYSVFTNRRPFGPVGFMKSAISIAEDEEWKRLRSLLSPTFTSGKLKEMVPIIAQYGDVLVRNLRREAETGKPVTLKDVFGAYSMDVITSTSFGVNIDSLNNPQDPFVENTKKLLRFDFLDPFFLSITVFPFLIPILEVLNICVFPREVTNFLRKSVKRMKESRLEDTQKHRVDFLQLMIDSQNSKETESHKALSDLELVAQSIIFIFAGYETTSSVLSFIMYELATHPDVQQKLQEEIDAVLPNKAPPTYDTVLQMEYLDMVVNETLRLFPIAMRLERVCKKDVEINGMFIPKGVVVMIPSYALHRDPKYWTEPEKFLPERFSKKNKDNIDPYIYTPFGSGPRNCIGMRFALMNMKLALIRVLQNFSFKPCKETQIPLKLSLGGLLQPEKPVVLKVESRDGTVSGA
Chain of Cytochrome P450 2C19 (Homo sapiens) (P33261 whole entry, looked up): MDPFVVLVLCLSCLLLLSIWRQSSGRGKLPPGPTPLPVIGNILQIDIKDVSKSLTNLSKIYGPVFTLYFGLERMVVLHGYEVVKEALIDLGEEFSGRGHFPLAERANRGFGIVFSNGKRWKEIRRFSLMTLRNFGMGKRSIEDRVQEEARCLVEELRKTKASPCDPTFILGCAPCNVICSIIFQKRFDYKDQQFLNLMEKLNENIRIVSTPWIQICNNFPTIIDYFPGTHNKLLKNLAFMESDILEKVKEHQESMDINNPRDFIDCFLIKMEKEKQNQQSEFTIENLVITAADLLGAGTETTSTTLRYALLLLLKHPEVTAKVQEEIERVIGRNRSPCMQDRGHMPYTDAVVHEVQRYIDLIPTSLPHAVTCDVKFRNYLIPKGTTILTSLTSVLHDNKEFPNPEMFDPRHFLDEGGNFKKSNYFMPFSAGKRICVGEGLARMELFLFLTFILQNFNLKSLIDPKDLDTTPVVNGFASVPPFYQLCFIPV

Regarding `CC(=O)OCC1OC(C#Cc2ccccc2Cl)C=CC1OC(C)=O` (stereo not given), the Potency result in assay [1] and in assay [4] was “inactive” throughout. The Potency in assay [2] was 3.98 µM (active); in assay [5], 3.16 µM (active). Also, the activity change, positive = activation in assay [3] is -76.5% [at 11.4 µM].

On to `COC(=O)C1=C(C)N(Cc2ccccc2)C2=C(C(=O)c3ccccc3)C(c3ccccc3)[C@@](O)(C(=O)OC)C(=O)N2C1c1ccccc1` (stereo not given in full), for which the Potency entry in assay [1], in assay [4] and in assay [5] was “inactive” throughout. Also, the activity change, negative = inhibition in assay [2] is -22.8% [at 11.4 µM]. For the same molecule, the activity change, positive = activation in assay [3] was -54.4% [at 11.4 µM].

Regarding `CCCCC#CC1C=CC(Oc2ccc(OC)cc2)C(CO)O1` (stereo not given), the Potency entry in assay [1] and in assay [4] was “inactive” each time. For the same molecule, the results for the Potency in assay [2] and in assay [5] were 3.16 µM (active) and 2 µM (active), respectively. Moreover, the activity change, positive = activation in assay [3] is -94.2% [at 11.4 µM].

Take `C=CCOC(=O)C(C(C)=O)C(NC(=O)OC)c1cccc(C(F)(F)F)c1` (stereo not given): the Potency result in assay [1] and in assay [4] was “inactive” each time. Moreover, the Potency in assay [2] is 1.58 µM (active); in assay [5], 0.1 µM (active). Moreover, the activity change, positive = activation in assay [3] was -104% [at 11.4 µM].

For `CC(=O)OCC1OC(C#Cc2ccccc2)C=CC1OC(C)=O` (stereo not given), the Potency result in assay [1], in assay [4] and in assay [5] was “inactive” each time. Further, the Potency in assay [2] was 3.98 µM (active). Also, the activity change, positive = activation in assay [3] was -91.5% [at 11.4 µM] and -31.7% [at 11.4 µM].

Turning to `C=CCOC(=O)/C=C/NC(=O)/C=C/C=C/CCCCCCCC(C)O` (stereo not given), the Potency is 3.98 µM (active) and 2.51 µM (active) in assay [1]; 3.16 µM (active) and 3.98 µM (active) in assay [2]. Moreover, the activity change, positive = activation in assay [3] was -72.9% [at 11.4 µM] and -68.1% [at 11.4 µM]. Besides, the Potency result in assay [4] and in assay [5] was “inactive” in each case.

With `C=CCC1C=CC(OC(=O)OCC)C(COC(=O)OCC)O1` (stereo not given), the Potency result in assay [1] and in assay [4] was “inactive” in each case. In assay [2], the activity change, negative = inhibition is -26.9% [at 11.4 µM]. Besides, in assay [5], the Potency was 0.794 µM (active).

For `COC(=O)CC1=COC2OCC3=CC[C@@H]1C32` (stereo not given in full), the Potency result in assay [1], in assay [4] and in assay [5] was “inactive” in each case. In assay [2], the activity change, negative = inhibition was -15.8% [at 11.4 µM].

`CC12CC3OS(=O)OC3CC3C4C(C(OCc5ccccc5)C31)C42` (stereo not given): the Potency entry in assay [1] and in assay [4] was “inactive” throughout. Moreover, the activity change, negative = inhibition in assay [2] was -26.1% [at 11.4 µM].

On to `CCOC(=O)OCC1OC(C#Cc2ccccc2)C=CC1Oc1cccc(N(C)C)c1` (stereo not given), for which the Potency is 2.51 µM (active) in assay [1], 3.98 µM (active) in assay [2] and 1.58 µM (active) in assay [5]. For the same molecule, in assay [3], the activity change, positive = activation is -91.5% [at 11.4 µM].

As for `Cc1ccccc1OC1C=CC(c2ccccc2)OC1CO` (stereo not given), the Potency entry in assay [1] and in assay [4] was “inactive” in each case. Besides, in assay [2], the activity change, negative = inhibition was -11.7% [at 11.4 µM]. The Potency in assay [5] is 5.01 µM (active).

On to `COc1ccc(O[C@H]2C=C[C@@H](c3ccccc3)O[C@H]2COC(=O)CC/C(C)=N\O[C@@H](C)c2cn([C@H](CO)Cc3ccccc3)nn2)cc1`, for which the Potency in assay [1] was 1.26 µM (active); in assay [2], 3.98 µM (active) and 5.01 µM (active); in assay [5], 63.1 nM (active) and 631 nM (active). In addition, in assay [3], the activity change, positive = activation was -87.6% [at 11.4 µM] and -97.7% [at 11.4 µM].

`COc1ccc(O[C@H]2C=C[C@@H](c3ccccc3)O[C@H]2COC(=O)CC/C(C)=N\OC[C@@H](O)[C@H]2O[C@H]3OC(C)(C)O[C@H]3[C@@H]2O)cc1`: the Potency is 1.58 µM (active) in assay [1], 3.98 µM (active) in assay [2] and 0.005 µM (active) in assay [5]. For the same molecule, the activity change, positive = activation in assay [3] was -92.2% [at 11.4 µM].

In the case of `COC(=O)C/C=C\[C@@H](C)[C@@H](/C=N\OC[C@@H]1O[C@H](c2ccccc2)C=C[C@@H]1Oc1ccc(OC)cc1)NS(=O)(=O)c1ccc(C)cc1`, the Potency in assay [1] was 1.26 µM (active); in assay [2], 5.01 µM (active); in assay [5], 0.398 µM (active). In assay [3], the activity change, positive = activation was -96.1% [at 11.4 µM].

On to `CCN1C(C)=C(C(=O)OC)C(c2ccccc2)N2C(=O)[C@](O)(C(=O)OC)C(c3ccccc3)C(C(=O)c3ccccc3)=C12` (stereo not given in full), for which the Potency result in assay [1] and in assay [5] was “inactive” each time. The Potency in assay [2] is 3.16 µM (active). For the same molecule, the activity change, positive = activation in assay [3] was -65.7% [at 11.4 µM].

`COc1cccc(/C=C/C2=CC3(C)CC2(C)C(c2cccc(OC)c2)CC3=O)c1` (stereo not given): the Potency is 3.16 µM (active) in assay [1], 3.98 µM (active) in assay [2] and 2 µM (active) in assay [5]. The activity change, positive = activation in assay [3] is -78.1% [at 11.4 µM].

As for `CNc1ccccc1C(=O)OCC(=O)c1ccccc1`, the Potency result in assay [1] and in assay [4] was “inactive” in each case. In assay [2], the activity change, negative = inhibition is -18.7% [at 11.4 µM].

On to `COc1ccc(OCC2CC3C(CCC(C)C3c3ccc(Br)cc3)C(=O)O2)cc1` (stereo not given), for which the Potency entry in assay [1] and in assay [5] was “inactive” in each case. For the same molecule, in assay [2], the Potency was 3.98 µM (active). In addition, the activity change, positive = activation in assay [3] is -84.4% [at 11.4 µM].

As to `COc1ccc(O[C@H]2C=C[C@@H](c3ccccc3)O[C@H]2CO/N=C2/c3cc(OC)ccc3O[C@@H](c3cccc(OC)c3)[C@H]2O)cc1`, the Potency in assay [1] is 3.16 µM (active); in assay [2], 3.16 µM (active); in assay [5], 0.501 µM (active). Moreover, the activity change, positive = activation in assay [3] was -100% [at 11.4 µM].
